The full ranking holds about 1,100 compounds; the median of “Renilla luciferase signal (cell health) relative to plate median” is about 0.97, and the highest 2% start at about 1.6. The sample as a whole holds a higher share of the highest values than the screen did.
Tested on: HEK293T (UBE3A T485A transfected, BAR Wnt reporter)
Assay: Renilla luciferase signal (cell health) relative to plate median (fold (linear ratio)); higher = higher Renilla signal
Conditions: 24 h
Method in brief: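 HEK293T cells carrying a transfected BAR firefly luciferase Wnt reporter, TK-Renilla and an expression plasmid were exposed to chemicals at 0.01–100 uM for 24 h, with dosing four hours after transfection. Readout used Dual-Glo luciferase. The firefly/Renilla ratio defined Wnt activity and raw Renilla defined cell health, each median-centred per plate. Figures are means of four biological replicates.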

SMILES	Renilla luciferase signal (concentration: 0.1 uM)	Renilla luciferase signal (concentration: 1 uM)	Renilla luciferase signal (concentration: 10 uM)	Renilla luciferase signal (concentration: 100 uM)	Renilla luciferase signal (concentration: 0.01 uM)
CCOP(=S)(Oc1cnc(C(C)(C)C)nc1)OC(C)C (stereo not drawn) [Tebupirimfos]	1.22	1.16	1.08	1.4	1.07
COP(=S)(OC)Oc1nc(Cl)c(Cl)cc1Cl [Chlorpyrifos-methyl]	1.18	1.01	1.04	0.838	1.5
CCOC(=O)COc1cc(-c2nn(C)c(OC(F)F)c2Cl)c(F)cc1Cl [Pyraflufen-ethyl]	0.651	0.92	0.846	1.17	0.786
CC12CC1(C)C(=O)N(c1cc(Cl)cc(Cl)c1)C2=O (stereo unspecified) [Procymidone]	0.813	1.07	1.07	1.27	
O=[As][O-].[Na+] [Sodium arsenite]	0.622	0.288	0.0446	0.0136	0.746
CC(c1ccc(O)cc1)(c1ccc(O)cc1)c1ccc(O)cc1 [4,4',4"-Ethane-1,1,1-triyltriphenol]	0.468	0.58	0.509	0.0116	
O=C(Nc1ccccc1-c1ccc(Cl)cc1)c1cccnc1Cl [Boscalid]	0.848	0.903	0.818	1.24	0.775
CC(C)(C)OOC(C)(C)C [Di-tert-butyl peroxide]	1.07	0.922	1.09	1.12	
CC(C)(O)C(=O)Nc1ccc([N+](=O)[O-])c(C(F)(F)F)c1 [Hydroxyflutamide]	0.949	0.928	0.775	0.129	
CCCCOC(=O)[C@@H](C)Oc1ccc(Oc2ccc(C#N)cc2F)cc1 [Cyhalofop-butyl]	1.04	0.889	1.03	0.226	1.03
CCC(C)c1ccc(O)cc1 (stereo unspecified) [4-(Butan-2-yl)phenol]	1.03	1.04	0.967	1.21	
CCCCC(CC)COC(=O)CCCCC(=O)OCC(CC)CCCC (stereo not drawn) [Di(2-ethylhexyl) adipate]	1.15	1.09	1.28	1.76	
CCOP(=S)(OCC)SCn1c(=O)oc2cc(Cl)ccc21 [Phosalone]	1.15	1.1	1.11	0.931	0.915
CCCN(CCC)c1c([N+](=O)[O-])cc(C(F)(F)F)cc1[N+](=O)[O-] [Trifluralin]	1.16	1.12	1.13	1.59	1.09
O=C1CCCO1 [4-Butyrolactone]	0.916	0.91	0.928	1.07	
COc1ccc(-c2ccccc2)cc1NNC(=O)OC(C)C [Bifenazate]	1.21	1.11	1.06	0.851	1.24
CCOP(=S)(OCC)SCSP(=S)(OCC)OCC [Ethion]	0.929	0.935	0.973	1.13	
[OH][Sn]([c]1ccccc1)([c]1ccccc1)[c]1ccccc1 [Triphenyltin hydroxide]	0.622	0.135	0.0103	0.0121	0.857
CS(=O)(=O)c1cc(C(F)(F)F)ccc1C(=O)c1cnoc1C1CC1 [Isoxaflutole]	0.74	0.954	0.778	2.79	0.938
Cc1ccccc1N [2-Methylaniline]	1.15	1.29	1.25	1.25	
CC(C)(C)c1cc(C(C)(C)C)c(O)c(C(C)(C)C)c1 [2,4,6-Tris(tert-butyl)phenol]	0.951	1.04	1.18	1.73	
[Cl-].[Cl-].[Hg+2] [Mercuric chloride]	0.533	0.402	0.153	0.0217	
COc1cc(OC)nc(Sc2cccc(Cl)c2C(=O)[O-])n1.[Na+] [Pyrithiobac-sodium]	1.16	0.967	1.07	1.69	1.11
CCCCOC(=O)c1ccccc1C(=O)O [Monobutyl phthalate]	0.862	0.73	1.21	2.17	0.968
CC(Cc1ccc(OCC(=O)O)cc1)NCC(O)c1csc(C(F)(F)F)n1 (stereo unspecified)	0.796	0.849	0.912	1.28	
O=C(O)C1(c2ccc3c(c2)OC[C@H](Cc2ccc(-c4ccccc4)cc2)[C@H]3O)CCCC1	0.875	0.823	0.781	0.0901	
Oc1ccc2ccc3cccc4ccc1c2c34 [1-Hydroxypyrene]	1.01	1.06	1.09	0.811	
CO/N=C(/C1=NOCCO1)c1ccccc1Oc1ncnc(Oc2ccccc2Cl)c1F [Fluoxastrobin]	0.941	1.05	0.383	1.63	0.875
CCCCC(CC)COC(=O)c1ccccc1C(=O)OCC(CC)CCCC (stereo not drawn) [Di(2-ethylhexyl) phthalate]	1.13	1.01	1.11	0.496	1.26
O=C(NC(=O)c1c(F)cccc1F)Nc1ccc(OC(F)(F)C(F)OC(F)(F)F)c(Cl)c1 (stereo unspecified) [Novaluron]	0.982	0.998	0.935	1.48	1.08

— the supplement of paper PMC9254222
